# Source: PubChem BioAssay (NCI)
# This is part of a sample that, as a whole, favours compounds with a hit. Of some 83,000 tested, about 20% had one in any assay.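 Method: cells in 96-well plates; compound added at one concentration; 48 h incubation; percent growth measured; values under 10 scored active.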 Unmarked numbers belong to inactive results. Calls of active or inactive are those of the source.
# System: HCT-15 colon
# Test: NCI-60 one-dose screen, 48 h (100 = growth as untreated, 0 = no growth, -100 = all killed)
# Settings: 10 µM
# Protocol: Growth inhibition of the HCT-15 human tumor cell line is measured as a screen for anti-cancer activity. Cells are grown in 96 well plates and exposed to the test compound for 48 hours. Compounds are tested at a single concentration, which is 10^-5 M for most compounds. The reported endpoint is percent growth (GI% or GIPRCNT), where numbers from 0 - 100% represent growth inhibition, and numbers from -100% - 0 represent cell death. For example, a value of 40 represents 60% growth inhibition. A value of 0 means no net growth occurred over the course of the experiment. A value of -40 indicates 40% of cells at the beginning of the experiment died by the end of the experiment. A value of -100 means all cells are dead at the end of the experiment.
# NCI-60 Human Tumor Cell Lines Screen was performed using the standard one-dose NCI protocol, which is described in more detail at https://dtp.cancer.gov/discovery_development/nci-60/default.htm.
# Compounds with GIPRCNT values below 10 were considered active. Activity score was based on GIPRCNT using the following formula: […]
# Score is 0 for GIPRCNT values of 100 or above, 50 for GIPRCNT values of 0, and 100 for GIPRCNT values of -100.
row,SMILES,growth
1,Cc1cc(NC(=O)CSCC(=O)O)no1,96.7%
2,CCNCCCCNCCCCNCCCCNCCCCNCC,99.1%
3,COc1cc(C(N)=O)cc(OC)c1OC,101%
4,CCOC(=O)c1[nH]c(C)c(C(C)=O)c1C,103%
5,CCCC1(c2ccccc2)NC(=O)NC1=O (stereo not given),108%
6,N#C/C(=C\c1cc(O)c(O)c(O)c1)C(N)=O,88.6%
7,COc1ccc(OC)c(/C=C2\CCc3ccccc3C2=O)c1,24.3%
8,CCCC(C)OCC(=O)O (stereo not given),104%
9,Cc1cc(/C=C/c2ccc3cc(N(C)C)ccc3[n+]2C)c(C)n1-c1ccccc1,-29.5% (active)
10,C#CC(C)(O)c1ccc(Cl)cc1 (stereo not given),98.4%
11,COc1cc2nc3cc([N+](=O)[O-])ccc3c(Cl)c2cc1OC,94.6%
12,COc1cc([C@@H]2c3cc4c(cc3[C@H](O)[C@H]3COC(=O)[C@H]23)OCO4)cc(OC)c1OC,10.4%
13,Nc1nc(N)c2cc(S(=O)(=O)c3cccc(C(F)(F)F)c3)ccc2n1,33.2%
14,Cc1ccc(C(O)C2CC2)cc1 (stereo not given),97.7%
15,COc1cc(C2c3cc4c(cc3C3OC(=O)C2C3CO)OCO4)cc(OC)c1OC (stereo not given),3.35% (active)
16,CC(C)=CC(=O)OC(=O)C=C(C)C,102%
17,CN(C)CCN(Cc1ccccc1)c1ccccc1,105%
18,COc1cc(CN)ccc1O,111%
19,CCOC(=O)C/C(C)=N\O,103%
20,O=C1Cc2ccccc2C(=O)O1,110%

row,SMILES,growth
1,COc1ccc(C(=O)C(Br)C(Br)C(=O)O)cc1 (stereo not given),98.1%
2,CCOC(=O)C1=C(Nc2ccc(Br)cc2)C(=O)N(CC)C1,91.4%
3,O=C(O)CCC(=O)OC(C1CO1)C(OC(=O)CCC(=O)O)C1CO1 (stereo not given),97.9%
4,CN(C)c1ccc2nc3ccc(=N)cc-3sc2c1,38.8%
5,O=C1OC(c2ccc(F)cc2)CC1CN1CCOCC1 (stereo not given),110%
6,CCOC(=O)CCCC(=O)OCC,104%
7,Cc1nc2ccccc2c2nnc(SCC(=O)N(Cc3ccccc3)c3ccccc3)n12,90.4%
8,CC(C(=O)O)(C1CCCCC1)C1(O)CCCCC1 (stereo not given),104%
9,CCOc1ccc(I)cc1,103%
10,COc1ccc2c(c1)CCc1c-2n[nH]c1-c1[nH]nc2c1CCc1cc(OC)ccc1-2,35.6%
11,CC(C)C1CCCCC1O (stereo not given),96%
12,c1ccc(Sc2ccccc2)cc1,99.4%
13,CC(=O)NCc1cc(C)c(C)cc1C,105%
14,Nc1ccc(N=Nc2ccc(S(=O)(=O)O)cc2)c2ccccc12,99.9%
15,C=CCCCCCCCCCOC(C)=O,114%
16,Cc1cc2nc(CC(=O)c3ccccc3)c(=O)[nH]c2cc1C,87.7%
17,CCCCC/C=N/Nc1nc(C)cc(=O)[nH]1,116%
18,CN(C)CCN(C)CC(C)(C)C(=O)/C=C/c1ccc(Cl)cc1,-66.4% (active)
19,O=S(=O)(O)c1ccc(O)c2ccccc12,113%
20,Cc1c(C(=O)O)c(=O)n(-c2ccccc2)n1C,107%
